Source: PubChem
In the library only some 2.9% were active in any assay of this set; here they are far more common.
GRK2 aptamer HTS = compounds blocking aptamer binding on GRK2 – biochemical, human GRK2, bead flow cytometry, HTS, primary screen; inhibition of aptamer binding, % at 10 µM; FAM-aptamer displacement from GRK2; hit rate 0.59% among 330,000; AID 488847, 2010;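 active means inhibition of aptamer binding above 40%, roughly 3 SD of noise, on plates passing a quality check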;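 further: median bead fluorescence of bound FAM aptamer so fluorescent compounds give negative values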
NadD block = inhibitors of S. aureus NadD, primary screen, biochemical, colorimetric, uHTS. Nicotinate-nucleotide adenylyltransferase NadD (Staphylococcus aureus N315). purified NadD enzyme, colorimetric absorbance read-out. inhibition, % at 20 µM. hit rate 0.78% among 360,000. AID 602399, 2012; in the data active means inhibition above about 26%
Granule exo inh = LAMP-1 surface exposure blockers, TALL-104 cells – cell-based, flow cytometry, MLPCN library, primary screen; TALL-104 LAMP-1 surface exposure; cells stimulated with thapsigargin and PMA; inhibition, % at 10 µM; hit rate 0.66% among 360,000;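 active means inhibition above about 55%, limit read from the data; inconclusive means no clear call, values can overlap the other calls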
B2AR ag = beta2AR agonists driving receptor internalization, primary screen, cell-based, FAP fluorogen, flow cytometry; Am2.2-beta2AR cells; hit rate 0.43% among 340,000; response, % (no concentration beside the values);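 active means response above a set limit, near 3 SD of response in nonfluorescent compounds, cut at about 42% in these data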
Target sequence (P07550 whole entry, looked up): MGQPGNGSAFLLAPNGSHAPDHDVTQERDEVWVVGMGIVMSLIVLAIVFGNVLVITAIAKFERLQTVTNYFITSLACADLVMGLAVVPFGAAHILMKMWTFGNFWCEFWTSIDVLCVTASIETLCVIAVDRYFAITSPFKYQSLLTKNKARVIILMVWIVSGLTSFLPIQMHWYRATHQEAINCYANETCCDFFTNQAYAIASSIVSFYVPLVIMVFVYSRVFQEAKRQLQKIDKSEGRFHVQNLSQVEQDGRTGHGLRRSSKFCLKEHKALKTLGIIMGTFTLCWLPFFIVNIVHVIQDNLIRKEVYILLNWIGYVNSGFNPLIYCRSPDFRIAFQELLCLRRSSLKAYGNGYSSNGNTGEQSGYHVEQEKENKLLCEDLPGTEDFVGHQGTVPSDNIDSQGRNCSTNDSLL
PP1 counter = PP1-alpha phosphatase inhibitors, primary screen, counter-screen for PP5 inhibitor project, biochemical, fluorescence, OMFP substrate, single point; Serine/threonine-protein phosphatase PP1-alpha catalytic subunit (Homo sapiens), P62136; hit rate 0.9% among 320,000; inhibition, % at 6.7 µM; purified PP1alpha; AID 2235, 2010;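 active means inhibition above the mean inhibition of all tested compounds plus 3 SD, computed separately for each screening campaign, cut at about 15% in these data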
Hits are given with their value; - = inactive; ? = inconclusive; . = no result given.

SMILES | GRK2 aptamer HTS | NadD block | Granule exo inh | B2AR ag | PP1 counter
Cc1ccc(C(=O)OCn2ncc(Cl)c(Cl)c2=O)cc1 | - | - | - | 62 | -
CC1CC(C)CN(C(=O)COC(=O)c2nn(C)c(=O)c3ccccc23)C1 (configuration not stated) | - | - | - | - | -
O=C(/C=C/Nc1ccc(Nc2ccccc2)cc1)c1cccs1 | . | - | - | 50 | .
CC1(C)CC(=O)C2=C(C1)OC1=C(C(=O)CC(C)(C)C1)C2c1ccc(O)cc1O | - | - | - | 93 | -
O=C(Nc1ccc(N2CCCC2)c(Cl)c1)c1cccc(-c2cc3ccccc3oc2=O)c1 | - | - | - | 61 | 16
CN1CCN(c2ccc(NC(=O)c3ccc(-c4ccc(Br)cc4)o3)cc2)CC1 | - | - | 76 | - | -
O=C(O)CCCCN1C(=O)/C(=C\c2ccc(OCc3ccccc3)c(OCc3ccccc3)c2)SC1=S | 100 | - | - | - | -
CCOc1ccc(/C=N/NC(=O)c2cc3c(OC)cccc3[nH]2)cc1 | - | - | - | - | 16
Cc1ccc(Nc2nnc(SCC(=O)c3ccc(Br)s3)s2)c(C)c1 | - | - | - | - | 16.6
Cc1ccc(N2C(=O)/C(=C/c3cccnc3)SC2=S)cc1 | - | - | - | - | -
N#Cc1c(NC(=O)C2CC=CCC2C(=O)O)sc2c1CCCCCC2 (configuration not stated) | 73 | - | - | - | -
CCc1ccc(S(=O)(=O)Nc2ccc(O)c3c(=O)cc(-c4ccccc4Cl)oc23)cc1 | - | - | 76 | - | -
O=C(CSc1ccccc1F)NC(=O)c1ccccc1Br | - | - | - | - | .
COc1nc2c(c(-c3cc(Br)cs3)c1C#N)Cc1ccccc1-2 | - | - | - | - | -
Cc1cc(C)cc(C(=O)NC(CC(N)=O)c2ccc(N3CCN(C)CC3)c([N+](=O)[O-])c2)c1 (configuration not stated) | - | - | - | - | -
COc1cc2c(cc1NC(=O)COC(=O)[C@@H](NS(=O)(=O)c1cccc(Cl)c1)C(C)C)oc1ccccc12 | - | - | - | - | -
O=[N+]([O-])/C=C/c1c(OCc2ccccc2)ccc2ccccc12 | - | - | 77.9 | 89.0 | -
N#Cc1c(N)nc2c(c1-c1ccccc1)CCC2 | - | - | - | - | -
CCCOc1ccc(C(=O)N/N=C/c2c[nH]c3ccc(Br)cc23)cc1 | - | - | - | - | -
CCCCN1CC(=O)N2[C@H](c3ccc(Cl)cc3)[C@@H]3C(=O)N(CC)C(=O)[C@@H]3[C@]2(Cc2ccccc2)C1=O | - | - | - | - | -
COC(=O)c1ccc(COc2ccccc2/C=C/C(=O)c2ccc(OCC(=O)O)cc2)cc1 | - | - | - | 47 | -
O=C(CSc1nccc(=O)[nH]1)N1CCN(c2ccccc2)CC1 | - | - | - | - | -
Oc1cc(CNC2CCCCC2)c(O)cc1CNC1CCCCC1 | . | 31 | - | - | .
Nc1nc(Cn2nnc(-c3ccccc3F)n2)nc(N2CCOCC2)n1 | - | - | - | 52 | -
O=C(CNCCO)N1CCc2ccccc21 | - | - | - | - | -
SMILES | GRK2 aptamer HTS | NadD block | Granule exo inh | B2AR ag | PP1 counter
CNC(=O)C1C(=S)NC(N)=C(C#N)C1c1ccccc1 (configuration not stated) | - | - | 69 | - | -
CC1(C)Cc2c(C#N)c(N)n(-c3ccccc3)c(=S)c2CO1 | - | - | - | - | -
Cc1nnc(N/N=C\c2ccc(-c3cccc(C(=O)O)c3)o2)n1N | 88 | - | - | - | -
CCc1nnc(NC(=O)CSc2nc3c(c(=O)n2CC)SC(C)C3)s1 (configuration not stated) | - | - | - | - | -
CC(C)CN(C(=O)C1=NN(c2ccccc2)C(=O)CC1)c1c(N)n(Cc2ccccc2)c(=O)[nH]c1=O | - | - | - | - | -
O=C(CCc1n[nH]c(=O)[nH]c1=O)Nc1cccc([N+](=O)[O-])c1 | - | - | - | - | -
CCN(CC)C(=O)c1cccc(-c2csc(C(C)(O)c3ccncc3)n2)c1 (configuration not stated) | . | - | - | . | .
Cc1cc2cc(C(c3nnnn3Cc3ccco3)N3CCc4ccccc4C3)c(=O)[nH]c2cc1C (configuration not stated) | - | - | - | - | 15
CS(=O)(=O)N1CCCC(C(=O)Nc2ccccc2)C1 (configuration not stated) | - | - | - | - | -
Clc1ccc(C2=NCCN2)cc1 | - | - | - | - | -
CCCC(=O)NC(c1ccco1)c1cc(Cl)c2cccnc2c1O (configuration not stated) | - | - | - | - | -
COc1ccc(NC(=O)CSc2nnc(-c3cc(C)[nH]n3)n2N)cc1 | - | - | - | - | -
Cc1cccc(N=N/C(=C\O)C(=O)c2ccc(Br)cc2)c1 | - | - | 101.3 | - | -
O=c1cc(-c2ccccc2Cl)oc2c(NS(=O)(=O)c3cc(Cl)cc(Cl)c3O)ccc(O)c12 | - | - | - | - | 27
CC(Nc1cc(C)cc(C)c1)=[N+](C)CCNS(=O)(=O)c1ccc(Cl)cc1 | 48 | - | - | - | -
CCN(CC)Cc1cc(O)c(CN(CC)CC)cc1O | . | 31 | - | - | .
CC1CCN(Cc2c(C(=O)N/N=C/c3cc(Br)ccc3O)nnn2-c2nonc2N)CC1 | - | 33 | - | - | -
Cc1ccccc1N=CC=C1OC(C)(C)C(C)(C)O1 | 54 | - | - | - | -
CC(=O)Oc1oc(-c2ccccc2)nc1/C=N/c1ccccn1 | - | - | - | 64.5 | -
Cn1c(=O)c(C(=O)COC(=O)c2cc(-c3ccco3)nc3ccccc23)c(N)n(CC2CC2)c1=O | - | . | . | . | 21
COc1ccc(-c2sc3ccccc3c2-c2ccc(OC)cc2F)cc1 | . | - | - | . | .
CCOc1ccc(C(=O)CC(C(=O)O)N2CCCCC2)cc1 (configuration not stated) | 43.0 | - | - | - | -
CN(c1ccccc1)S(=O)(=O)c1cccc(NC(=O)CN2C(=O)NC3(CCCC3)C2=O)c1 | . | - | - | - | .
COc1cccc(/C=C/c2nc(C#N)c(NCC(C)C)o2)c1 | - | - | - | - | -
NC(=O)CC(NC(=O)Cc1ccc(Br)cc1)c1ccc(NCc2ccc(F)c(F)c2)c([N+](=O)[O-])c1 (configuration not stated) | - | - | - | - | 16.9
Cc1ccccc1C1c2[nH]c3ccccc3c2C[C@H]2C(=O)N(C3CC3)CC(=O)N12 (some centres not stated) | - | - | - | - | -
